Source: the supplement of paper PMC8728848
The sample as a whole holds a higher share of the strongest signals than the screen did.

Key:
Test in all cases: glycan array binding signal (z-score within array); higher = stronger binding
Conditions in all cases: glycan notation: IUPAC condensed, linker removed
[1] = target: Fuc(a1-2)Gal(b1-3)GalNAc(a1-3)[Fuc(a1-2)]Gal(b1-4)GlcNAc
In short: (§1)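 The binding signal is a Z-score computed within each array and averaged over linkers. Arrays of the same protein sequence at different concentrations or buffers were also averaged together. Data originate from 3228 arrays in the Consortium for Functional Glycomics database, kept only where the protein sequence was available.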

[2] = target: Fuc(a1-2)Gal(b1-3)GlcNAc(b1-3)Gal(b1-4)Glc
In short: as §1

[3] = target: Fuc(a1-2)Gal(b1-3)GlcNAc6S
In short: as §1

[4] = target: Fuc(a1-2)Gal(b1-4)GlcNAc(b1-2)Man(a1-3)[Fuc(a1-2)Gal(b1-4)GlcNAc(b1-2)Man(a1-6)]Man(b1-4)GlcNAc(b1-4)[Fuc(a1-6)]GlcNAc
In short: as §1

[5] = target: Fuc(a1-2)Gal6S(b1-3)GlcNAc6S
In short: as §1

[6] = target: Fuc(a1-2)[Gal(a1-3)]Gal(b1-4)GlcNAc(b1-2)Man
In short: as §1

[7] = target: Fuc(a1-2)[GalNAc(a1-3)]Gal(b1-3)GalNAc(a1-3)[Fuc(a1-2)]Gal(b1-4)GlcNAc
In short: as §1

[8] = target: Fuc(a1-2)[GalNAc(a1-3)]Gal(b1-3)GlcNAc(b1-2)Man(a1-3)[Fuc(a1-2)[GalNAc(a1-3)]Gal(b1-3)GlcNAc(b1-2)Man(a1-6)]Man(b1-4)GlcNAc(b1-4)GlcNAc
In short: as §1

[9] = target: Fuc(a1-2)[GalNAc(a1-3)]Gal(b1-4)GlcNAc(b1-6)GalNAc
In short: as §1

[10] = target: Fuc(a1-3)[Gal(b1-4)]GlcNAc(b1-3)Gal(b1-3)[Fuc(a1-4)]GlcNAc
In short: as §1

[11] = target: Fuc(a1-3)[GalNAc(b1-4)]GlcNAc6S
In short: as §1

[12] = target: Gal(a1-3)Gal(b1-3)GlcNAc(b1-6)GalNAc
In short: as §1

[13] = target: Gal(a1-3)Gal(b1-4)[Fuc(a1-3)]GlcNAc
In short: as §1

[14] = target: Gal(b1-3)GalNAc(b1-4)[Neu5Ac(a2-3)]Gal(b1-4)Glc
In short: as §1

[15] = target: Gal(b1-3)GlcNAc(b1-3)Gal(b1-4)GlcNAc(b1-6)[Gal(b1-3)GlcNAc(b1-3)]Gal(b1-4)Glc
In short: as §1

[16] = target: Gal(b1-3)GlcNAc(b1-3)Gal(b1-4)[Fuc(a1-3)]GlcNAc
In short: as §1

[17] = target: Gal(b1-4)GlcNAc(b1-2)Man(a1-3)[Gal(b1-4)GlcNAc(b1-2)Man(a1-6)]Man(b1-4)GlcNAc(b1-4)[Fuc(a1-6)]GlcNAc
In short: as §1

[18] = target: Gal(b1-4)GlcNAc(b1-2)[Gal(b1-4)GlcNAc(b1-6)]Man(a1-6)[Gal(b1-4)GlcNAc(b1-2)Man(a1-3)]Man(b1-4)GlcNAc(b1-4)GlcNAc
In short: as §1

[19] = target: Gal(b1-4)GlcNAc(b1-3)Gal(b1-4)Glc
In short: as §1

[20] = target: Gal(b1-4)GlcNAc(b1-3)Gal(b1-4)GlcNAc(b1-3)Gal(b1-4)GlcNAc(b1-2)Man(a1-3)[Gal(b1-4)GlcNAc(b1-3)Gal(b1-4)GlcNAc(b1-3)Gal(b1-4)GlcNAc(b1-2)Man(a1-6)]Man(b1-4)GlcNAc(b1-4)GlcNAc
In short: as §1

[21] = target: Gal(b1-4)GlcNAc(b1-3)Gal(b1-4)GlcNAc(b1-3)Gal(b1-4)GlcNAc(b1-3)Gal(b1-4)GlcNAc(b1-2)Man(a1-3)[Gal(b1-4)GlcNAc(b1-3)Gal(b1-4)GlcNAc(b1-3)Gal(b1-4)GlcNAc(b1-3)Gal(b1-4)GlcNAc(b1-2)Man(a1-6)]Man(b1-4)GlcNAc(b1-4)GlcNAc
In short: as §1

[22] = target: Gal(b1-4)GlcNAc(b1-3)Gal(b1-4)GlcNAc(b1-3)Gal(b1-4)GlcNAc(b1-3)Gal(b1-4)GlcNAc(b1-2)Man(a1-3)[Gal(b1-4)GlcNAc(b1-3)Gal(b1-4)GlcNAc(b1-3)Gal(b1-4)GlcNAc(b1-3)Gal(b1-4)GlcNAc(b1-2)Man(a1-6)]Man(b1-4)GlcNAc(b1-4)[Fuc(a1-6)]GlcNAc
In short: as §1

[23] = target: Gal(b1-4)GlcNAc(b1-3)Gal(b1-4)GlcNAc(b1-6)[Gal(b1-3)]GalNAc
In short: as §1

[24] = target: Gal(b1-4)GlcNAc(b1-6)GalNAc
In short: as §1

B1: YghJ (Escherichia coli), E3PJ90 (protein)
chain: MNKKFKYKKSLLAAILSATLLAGCDGGGSGSSSDTPPVDSGTGSLPEVKPDPTPNPEPTPEPTPDPEPTPEPIPDPEPTPEPEPEPVPTKTGYLTLGGSQRVTGATCNGESSDGFTFKPGEDVTCVAGNTTIATFNTQSEAARSLRAVEKVSFSLEDAQELAGSDDKKSNAVSLVTSSNSCPANTEQVCLTFSSVIESKRFDSLYKQIDLAPEEFKKLVNEEVENNAATDKAPSTHTSPVVPVTTPGTKPDLNASFVSANAEQFYQYQPTEIILSEGRLVDSQGYGVAGVNYYTNSGRGVTGENGEFSFSWGEAISFGIDTFELGSVRGNKSTIALTELGDEVRGANIDQLIHRYSTTGQNNTRVVPDDVRKVFAEYPNVINEIINLSLSNGATLGEGEQVVNLPNEFIEQFNTGQAKEIDTAICAKTDGCNEARWFSLTTRNVNDGQIQGVINKLWGVDTNYKSVSKFHVFHDSTNFYGSTGNARGQAVVNISNAAFPILMARNDKNYWLAFGEKRAWDKNELAYITEAPSIVRPENVTRETASFNLPFISLGQVGDGKLMVIGNPHYNSILRCPNGYSWNGGVNKDGQCTLNSDPDDMKNFMENVLRYLSNDRWLPDAKSSMTVGTNLETVYFKKHGQVLGNSAPFAFHKDFTGITVKPMTSYGNLNPDEVPLLILNGFEYVTQWGSDPYSIPLRADTSKPKLTQQDVTDLIAYMNKGGSVLIMENVMSNLKEESASGFVRLLDAAGLSMALNKSVVNNDPQGYPDRVRQRRSTPIWVYERYPAVDGKPPYTIDDTTKEVIWKYQQENKPDDKPKLEVASWQEEVEGKQVTQFAFIDEADHKTPESLAAAKQRILDAFPGLEVCKDSDYHYEVNCLEYRPGTDVPVTGGMYVPQYTQLDLSADTAKAMLQAADLGTNIQRLYQHELYFRTNGRQGERLNSVDLERLYQNMSVWLWNETKYRYEEGKEDELGFKTFTEFLNCYTNNAYVGTQCSAELKKSLIDNKMIYGEESSKAGMMNPSYPLNYMEKPLTRLMLGRSWWDLNIKVDVEKYPGVVNTNGETVTQNINLYSAPTKWFAGNMQSTGLWAPAQQEVSIESKSTVPVTVTVALADDLTGREKHEVSLNRPPRVTKTYDLKANDKVTFKVPYGGLIYIKGDSKEVQSADFTFTGVVKAPFYKDGKWQHDLNSPAPLGELESASFVYTTPKKNLNASNYTGGLEQFANDLDTFASSMNDFYGRDSEDGKHRMFTYKNLPGHKHRFANDVQISIGDAHSGYPVMNSSFSPNSTTLPTTPLNDWLIWHEVGHNAAETPLTVPGATEVANNVLALYMQDRYLGKMNRVADDITVAPEYLEESNGQAWARGGAGDRLLMYAQLKEWAEKNFDIKKWYPDGTPLPEFYSEREGMKGWNLFQLMHRKARGDEVSNDKFGGKNYCAESNGNAADTLMLCASWVAQTDLSEFFKKWNPGANAYQLPGASEMSFEGGVSQSAYNTLASLDLPKPEQGPETINQVTEHKMSAE
[1]
  glycan array binding signal (z-score): -1.47
[2]
  glycan array binding signal (z-score): -0.678
[3]
  glycan array binding signal (z-score): 2.47
[4]
  glycan array binding signal (z-score): -0.129
[5]
  glycan array binding signal (z-score): 3.49
[6]
  glycan array binding signal (z-score): -1.3
[7]
  glycan array binding signal (z-score): -0.92
[8]
  glycan array binding signal (z-score): 0.546
[9]
  glycan array binding signal (z-score): 0.95
[10]
  glycan array binding signal (z-score): 2.74
[11]
  glycan array binding signal (z-score): 0.125
[12]
  glycan array binding signal (z-score): 0.282
[13]
  glycan array binding signal (z-score): -2.21
[14]
  glycan array binding signal (z-score): -0.276
[15]
  glycan array binding signal (z-score): 1.23
[16]
  glycan array binding signal (z-score): 2.4
[17]
  glycan array binding signal (z-score): 2.37
[18]
  glycan array binding signal (z-score): 0.576
[19]
  glycan array binding signal (z-score): 0.172
[20]
  glycan array binding signal (z-score): 0.559
[21]
  glycan array binding signal (z-score): -0.172
[22]
  glycan array binding signal (z-score): 2.84
[23]
  glycan array binding signal (z-score): -0.193
[24]
  glycan array binding signal (z-score): -0.103
